# Source: PMC7862700, “An all-to-all approach to the identification of sequence-specific readers for epigenetic DNA modifications on cytosine”
# How the values were obtained:
# Experiment in all cases: DAPPL (digital affinity profiling via proximity ligation, sequencing); 10 mM Tris-HCl pH 7.5, 50 mM NaCl, 1 mM DTT, 4% glycerol, room temperature, 30 min; GST-TFs on glutathione beads, 16-mer random dsDNA library, 0.1% formaldehyde crosslink after washing; high values mean tight binding
# FEV = biological target: T1, FEV (Homo sapiens, UniProt Q99581 1-238); conditions: protein: recombinant; tags: N-terminal GST; dsDNA, one strand shown
# T1 sequence: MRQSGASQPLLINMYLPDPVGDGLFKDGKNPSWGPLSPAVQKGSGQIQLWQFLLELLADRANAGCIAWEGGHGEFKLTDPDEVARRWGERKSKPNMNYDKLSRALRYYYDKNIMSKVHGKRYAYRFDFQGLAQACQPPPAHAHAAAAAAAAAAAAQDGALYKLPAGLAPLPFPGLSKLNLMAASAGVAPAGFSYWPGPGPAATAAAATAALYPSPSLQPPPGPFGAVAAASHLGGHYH
# Method in brief: (§1)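 Human transcription factors carrying a GST fusion were produced in yeast, bound to glutathione beads, tagged with DNA barcodes and pooled together with a tag-only sample. Each pool was held with 200 nmole of a random double-stranded 16-mer DNA library in Tris/NaCl/DTT/glycerol buffer for 30 min at room temperature, then washed, crosslinked in 0.1% formaldehyde, proximity-ligated with BsaI/T4 ligase (1 h, 37 °C), PCR-amplified and sequenced on an Illumina NextSeq500. Binding signal is the read frequency of each hexamer for a given factor divided by its frequency in the tag-only sample.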
# ETV5 = ETV5 (Homo sapiens, UniProt P41161 1-510); conditions: protein: recombinant; tags: N-terminal GST; dsDNA, one strand shown
# Chain of ETV5 (P41161 whole entry): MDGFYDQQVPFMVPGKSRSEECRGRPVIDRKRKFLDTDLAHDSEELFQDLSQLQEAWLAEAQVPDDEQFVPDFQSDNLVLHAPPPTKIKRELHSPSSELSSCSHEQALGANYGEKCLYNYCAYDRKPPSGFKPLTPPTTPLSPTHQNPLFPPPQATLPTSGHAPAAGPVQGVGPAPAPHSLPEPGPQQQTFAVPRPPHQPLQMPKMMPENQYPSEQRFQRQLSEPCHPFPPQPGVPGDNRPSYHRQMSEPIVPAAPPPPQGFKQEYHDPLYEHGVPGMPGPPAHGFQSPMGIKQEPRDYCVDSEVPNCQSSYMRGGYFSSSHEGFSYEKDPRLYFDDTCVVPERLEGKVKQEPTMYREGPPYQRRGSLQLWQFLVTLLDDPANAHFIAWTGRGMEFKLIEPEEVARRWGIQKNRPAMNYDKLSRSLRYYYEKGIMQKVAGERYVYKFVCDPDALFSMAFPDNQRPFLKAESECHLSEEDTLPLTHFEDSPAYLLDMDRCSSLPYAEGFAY
# Method in brief: as §1
# HSF1 = HSF1 (Homo sapiens, UniProt Q00613 1-529); conditions: protein: recombinant; tags: N-terminal GST; chain copies: 3; dsDNA, one strand shown
# Chain of HSF1 (Q00613 whole entry): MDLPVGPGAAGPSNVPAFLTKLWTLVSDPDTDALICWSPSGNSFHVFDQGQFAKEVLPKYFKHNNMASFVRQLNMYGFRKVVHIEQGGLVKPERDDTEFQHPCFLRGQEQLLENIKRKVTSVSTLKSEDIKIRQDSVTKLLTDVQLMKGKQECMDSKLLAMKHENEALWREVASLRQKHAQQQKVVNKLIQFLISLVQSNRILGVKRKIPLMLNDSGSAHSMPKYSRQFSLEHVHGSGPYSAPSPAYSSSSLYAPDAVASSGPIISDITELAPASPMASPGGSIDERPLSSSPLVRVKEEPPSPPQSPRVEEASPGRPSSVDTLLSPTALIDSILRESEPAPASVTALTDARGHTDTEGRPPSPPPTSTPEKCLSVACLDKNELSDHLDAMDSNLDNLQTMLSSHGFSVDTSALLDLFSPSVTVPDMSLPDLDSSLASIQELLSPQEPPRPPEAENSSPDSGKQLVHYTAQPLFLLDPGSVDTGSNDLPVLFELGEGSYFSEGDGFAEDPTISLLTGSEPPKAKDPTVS
# Method in brief: as §1
# SPIC = biological target: T2, SPIC (Homo sapiens, UniProt Q8N5J4 1-248); conditions: protein: recombinant; tags: N-terminal GST; dsDNA, one strand shown
# T2 sequence: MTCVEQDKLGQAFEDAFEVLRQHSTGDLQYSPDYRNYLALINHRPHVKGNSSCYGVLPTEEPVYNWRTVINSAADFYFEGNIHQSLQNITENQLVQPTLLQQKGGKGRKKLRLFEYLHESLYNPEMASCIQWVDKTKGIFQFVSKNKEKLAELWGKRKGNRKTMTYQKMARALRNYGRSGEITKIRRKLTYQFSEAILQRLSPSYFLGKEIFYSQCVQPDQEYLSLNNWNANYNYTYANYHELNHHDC
# Method in brief: as §1
# ELF4 = ELF4 (Homo sapiens, UniProt Q99607 1-663); conditions: protein: recombinant; tags: N-terminal GST; dsDNA, one strand shown
# Chain of ELF4 (Q99607 whole entry): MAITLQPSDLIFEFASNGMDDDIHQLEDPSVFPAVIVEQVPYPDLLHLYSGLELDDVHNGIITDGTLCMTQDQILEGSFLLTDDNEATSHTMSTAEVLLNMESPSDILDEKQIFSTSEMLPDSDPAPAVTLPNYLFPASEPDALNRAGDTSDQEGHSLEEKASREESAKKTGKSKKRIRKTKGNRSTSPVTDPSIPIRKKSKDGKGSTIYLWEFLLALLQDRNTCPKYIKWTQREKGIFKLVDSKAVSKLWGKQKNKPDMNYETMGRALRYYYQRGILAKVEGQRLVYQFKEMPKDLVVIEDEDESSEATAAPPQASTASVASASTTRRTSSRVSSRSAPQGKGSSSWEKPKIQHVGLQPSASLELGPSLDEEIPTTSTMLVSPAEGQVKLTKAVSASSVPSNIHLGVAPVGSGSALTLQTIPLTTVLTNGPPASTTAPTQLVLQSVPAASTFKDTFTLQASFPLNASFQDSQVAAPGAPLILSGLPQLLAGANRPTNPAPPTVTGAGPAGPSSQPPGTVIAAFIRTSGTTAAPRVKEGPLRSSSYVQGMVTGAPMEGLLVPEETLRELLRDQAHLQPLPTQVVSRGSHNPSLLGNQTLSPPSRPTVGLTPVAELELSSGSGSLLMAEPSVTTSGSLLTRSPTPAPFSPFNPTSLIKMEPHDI
# Method in brief: as §1
# ELK4 = biological target: T3, ELK4 (Homo sapiens, UniProt P28324-2 1-405); conditions: protein: recombinant; tags: N-terminal GST; dsDNA, one strand shown
# T3 sequence: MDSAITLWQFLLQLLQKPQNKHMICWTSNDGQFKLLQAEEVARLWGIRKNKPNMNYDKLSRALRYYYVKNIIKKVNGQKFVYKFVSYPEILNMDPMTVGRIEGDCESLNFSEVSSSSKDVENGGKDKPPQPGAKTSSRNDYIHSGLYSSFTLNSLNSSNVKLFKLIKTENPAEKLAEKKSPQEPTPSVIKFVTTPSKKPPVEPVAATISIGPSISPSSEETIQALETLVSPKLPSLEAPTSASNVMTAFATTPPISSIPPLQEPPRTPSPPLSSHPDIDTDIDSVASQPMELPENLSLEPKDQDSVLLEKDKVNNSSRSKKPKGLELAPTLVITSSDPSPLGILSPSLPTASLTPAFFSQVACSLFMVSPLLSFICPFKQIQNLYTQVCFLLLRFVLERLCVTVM
# Method in brief: as §1
# ETV2 = biological target: T4, ETV2 (Homo sapiens, UniProt O00321 1-342); conditions: protein: recombinant; tags: N-terminal GST; dsDNA, one strand shown
# T4 sequence: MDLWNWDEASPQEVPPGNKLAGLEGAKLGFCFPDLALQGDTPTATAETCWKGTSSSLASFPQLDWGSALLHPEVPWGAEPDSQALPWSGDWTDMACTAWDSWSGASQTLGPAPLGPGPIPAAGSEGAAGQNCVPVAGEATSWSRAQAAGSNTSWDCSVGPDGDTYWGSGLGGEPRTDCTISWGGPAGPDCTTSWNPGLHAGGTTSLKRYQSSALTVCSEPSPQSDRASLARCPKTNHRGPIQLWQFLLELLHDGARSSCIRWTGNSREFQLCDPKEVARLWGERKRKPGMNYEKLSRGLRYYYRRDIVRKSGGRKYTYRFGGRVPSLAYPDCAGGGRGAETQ
# Method in brief: as §1
# ELF3 = biological target: T5, ELF3 (Homo sapiens, UniProt P78545 1-371); conditions: protein: recombinant; tags: N-terminal GST; dsDNA, one strand shown
# T5 sequence: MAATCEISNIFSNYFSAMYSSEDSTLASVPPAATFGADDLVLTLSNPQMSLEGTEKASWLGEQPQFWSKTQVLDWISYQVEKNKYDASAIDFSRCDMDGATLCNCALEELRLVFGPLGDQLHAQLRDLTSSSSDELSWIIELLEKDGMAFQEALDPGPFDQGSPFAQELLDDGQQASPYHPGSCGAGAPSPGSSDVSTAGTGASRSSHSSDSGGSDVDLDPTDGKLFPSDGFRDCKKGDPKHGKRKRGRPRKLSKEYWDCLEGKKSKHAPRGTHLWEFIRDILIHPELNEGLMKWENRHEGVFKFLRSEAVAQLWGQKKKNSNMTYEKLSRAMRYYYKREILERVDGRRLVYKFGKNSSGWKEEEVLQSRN
# Method in brief: as §1
# CRX = CRX (Homo sapiens, UniProt O43186 1-299); conditions: protein: recombinant; tags: N-terminal GST; dsDNA, one strand shown
# Chain of CRX (O43186 whole entry): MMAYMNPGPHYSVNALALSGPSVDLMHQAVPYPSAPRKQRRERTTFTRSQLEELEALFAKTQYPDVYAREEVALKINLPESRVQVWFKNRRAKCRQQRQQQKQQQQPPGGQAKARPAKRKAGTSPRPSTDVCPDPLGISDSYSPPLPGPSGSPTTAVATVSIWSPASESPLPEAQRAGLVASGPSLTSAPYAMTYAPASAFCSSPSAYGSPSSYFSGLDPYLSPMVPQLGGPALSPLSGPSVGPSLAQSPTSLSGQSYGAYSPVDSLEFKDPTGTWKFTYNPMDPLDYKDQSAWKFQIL
# Method in brief: as §1
# ETV1 = ETV1 (Homo sapiens, UniProt P50549 1-477); conditions: protein: recombinant; tags: N-terminal GST; dsDNA, one strand shown
# Chain of ETV1 (P50549 whole entry): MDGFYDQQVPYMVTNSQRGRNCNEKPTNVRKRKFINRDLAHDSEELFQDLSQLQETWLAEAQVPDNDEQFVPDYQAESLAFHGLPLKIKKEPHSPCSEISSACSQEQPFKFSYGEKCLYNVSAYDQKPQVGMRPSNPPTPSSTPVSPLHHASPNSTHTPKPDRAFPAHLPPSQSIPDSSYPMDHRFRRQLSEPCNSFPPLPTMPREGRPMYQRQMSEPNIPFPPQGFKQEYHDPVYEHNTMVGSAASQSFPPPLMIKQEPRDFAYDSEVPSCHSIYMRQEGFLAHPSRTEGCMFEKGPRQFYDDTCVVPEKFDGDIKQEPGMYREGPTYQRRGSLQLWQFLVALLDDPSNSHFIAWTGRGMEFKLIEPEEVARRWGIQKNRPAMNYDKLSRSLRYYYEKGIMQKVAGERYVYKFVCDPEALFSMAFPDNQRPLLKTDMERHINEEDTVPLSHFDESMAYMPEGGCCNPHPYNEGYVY
# Method in brief: as §1
# ERF = biological target: T6, ERF (Homo sapiens, UniProt P50548 1-548); conditions: protein: recombinant; tags: N-terminal GST; dsDNA, one strand shown
# T6 sequence: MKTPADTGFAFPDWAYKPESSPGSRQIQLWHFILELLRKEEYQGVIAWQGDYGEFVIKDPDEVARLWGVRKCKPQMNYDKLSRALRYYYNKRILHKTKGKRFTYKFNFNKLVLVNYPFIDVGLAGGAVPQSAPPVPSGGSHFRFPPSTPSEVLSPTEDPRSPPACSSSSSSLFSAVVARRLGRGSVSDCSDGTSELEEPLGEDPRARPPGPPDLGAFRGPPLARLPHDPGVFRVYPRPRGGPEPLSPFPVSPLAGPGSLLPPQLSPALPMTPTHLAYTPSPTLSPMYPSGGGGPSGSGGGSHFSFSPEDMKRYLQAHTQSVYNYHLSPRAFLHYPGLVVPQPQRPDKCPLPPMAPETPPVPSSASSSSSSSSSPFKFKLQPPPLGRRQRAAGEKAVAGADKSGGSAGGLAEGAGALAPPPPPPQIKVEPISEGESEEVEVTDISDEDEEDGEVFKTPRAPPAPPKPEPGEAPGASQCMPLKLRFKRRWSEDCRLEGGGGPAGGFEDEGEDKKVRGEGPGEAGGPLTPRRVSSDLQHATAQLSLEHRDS
# Method in brief: as §1
# ETV3L = biological target: T7, ETV3L (Homo sapiens, UniProt Q6ZN32 1-361); conditions: protein: recombinant; tags: N-terminal GST; dsDNA, one strand shown
# T7 sequence: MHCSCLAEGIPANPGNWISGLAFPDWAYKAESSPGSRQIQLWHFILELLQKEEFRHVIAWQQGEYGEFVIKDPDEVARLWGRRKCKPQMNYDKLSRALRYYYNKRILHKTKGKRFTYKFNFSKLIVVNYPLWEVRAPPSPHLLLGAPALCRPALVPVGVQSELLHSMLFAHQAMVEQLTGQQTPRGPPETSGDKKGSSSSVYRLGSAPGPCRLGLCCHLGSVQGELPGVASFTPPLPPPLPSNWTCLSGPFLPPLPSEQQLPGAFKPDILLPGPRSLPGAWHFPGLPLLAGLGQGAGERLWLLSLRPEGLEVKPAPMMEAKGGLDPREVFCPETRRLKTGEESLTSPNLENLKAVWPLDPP
# Method in brief: as §1
# ETS2 = biological target: T8, ETS2 (Homo sapiens, UniProt P15036 1-469); conditions: protein: recombinant; tags: N-terminal GST; dsDNA, one strand shown
# T8 sequence: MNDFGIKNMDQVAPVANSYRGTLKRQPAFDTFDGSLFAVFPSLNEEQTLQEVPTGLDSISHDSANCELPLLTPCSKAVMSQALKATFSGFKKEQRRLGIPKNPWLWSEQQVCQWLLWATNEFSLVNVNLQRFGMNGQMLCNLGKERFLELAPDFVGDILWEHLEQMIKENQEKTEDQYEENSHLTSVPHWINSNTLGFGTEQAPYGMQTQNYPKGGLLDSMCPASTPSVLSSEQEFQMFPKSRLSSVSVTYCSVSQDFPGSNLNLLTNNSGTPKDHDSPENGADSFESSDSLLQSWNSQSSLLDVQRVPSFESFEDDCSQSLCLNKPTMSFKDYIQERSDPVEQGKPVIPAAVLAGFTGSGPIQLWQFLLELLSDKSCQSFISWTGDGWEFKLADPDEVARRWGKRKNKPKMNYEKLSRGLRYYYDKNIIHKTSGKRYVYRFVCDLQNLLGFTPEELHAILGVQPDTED
# Method in brief: as §1
# SPDEF = biological target: T9, SPDEF (Homo sapiens, UniProt O95238 1-335); conditions: protein: recombinant; tags: N-terminal GST; dsDNA, one strand shown
# T9 sequence: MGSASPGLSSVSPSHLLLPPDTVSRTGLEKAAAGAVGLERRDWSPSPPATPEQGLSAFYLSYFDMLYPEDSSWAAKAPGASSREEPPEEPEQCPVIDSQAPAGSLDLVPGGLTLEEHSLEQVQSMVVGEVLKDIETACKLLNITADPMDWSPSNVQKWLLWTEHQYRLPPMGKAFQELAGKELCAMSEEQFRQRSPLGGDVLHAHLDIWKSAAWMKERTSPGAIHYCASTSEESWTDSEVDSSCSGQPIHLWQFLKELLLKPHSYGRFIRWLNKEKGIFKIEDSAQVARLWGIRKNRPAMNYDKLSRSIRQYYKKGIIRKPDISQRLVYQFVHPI
# Method in brief: as §1
# ETV7 = biological target: T10, ETV7 (Homo sapiens, UniProt Q9Y603 1-341); conditions: protein: recombinant; tags: N-terminal GST; dsDNA, one strand shown
# T10 sequence: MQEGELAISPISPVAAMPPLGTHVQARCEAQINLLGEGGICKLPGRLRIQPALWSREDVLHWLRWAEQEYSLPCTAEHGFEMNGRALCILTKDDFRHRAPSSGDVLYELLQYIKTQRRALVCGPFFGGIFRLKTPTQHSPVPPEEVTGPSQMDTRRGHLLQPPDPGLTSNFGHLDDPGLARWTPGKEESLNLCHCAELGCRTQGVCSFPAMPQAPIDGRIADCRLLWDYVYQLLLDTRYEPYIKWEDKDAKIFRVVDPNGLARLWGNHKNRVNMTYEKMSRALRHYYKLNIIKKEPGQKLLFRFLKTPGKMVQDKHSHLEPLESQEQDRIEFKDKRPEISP
# Method in brief: as §1
# ELF5 = biological target: T11, ELF5 (Homo sapiens, UniProt Q9UKW6-2 1-255); conditions: protein: recombinant; tags: N-terminal GST; dsDNA, one strand shown
# T11 sequence: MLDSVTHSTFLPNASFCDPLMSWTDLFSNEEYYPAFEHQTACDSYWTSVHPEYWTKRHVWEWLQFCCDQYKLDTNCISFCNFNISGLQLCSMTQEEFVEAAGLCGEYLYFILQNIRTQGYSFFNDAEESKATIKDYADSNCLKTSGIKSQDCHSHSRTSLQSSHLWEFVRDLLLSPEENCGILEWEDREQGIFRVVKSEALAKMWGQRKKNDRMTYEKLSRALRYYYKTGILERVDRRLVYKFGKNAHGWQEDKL
# Method in brief: as §1
# ETV3 = biological target: T12, ETV3 (Homo sapiens, UniProt P41162-2 1-143); conditions: protein: recombinant; tags: N-terminal GST; dsDNA, one strand shown
# T12 sequence: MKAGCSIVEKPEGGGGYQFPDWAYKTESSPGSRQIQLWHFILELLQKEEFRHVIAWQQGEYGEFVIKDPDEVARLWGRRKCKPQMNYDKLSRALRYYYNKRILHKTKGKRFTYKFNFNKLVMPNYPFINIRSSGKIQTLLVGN
# Method in brief: as §1
# ETV6 = ETV6 (Homo sapiens, UniProt P41212 1-452); conditions: protein: recombinant; tags: N-terminal GST; dsDNA, one strand shown
# Chain of ETV6 (P41212 whole entry): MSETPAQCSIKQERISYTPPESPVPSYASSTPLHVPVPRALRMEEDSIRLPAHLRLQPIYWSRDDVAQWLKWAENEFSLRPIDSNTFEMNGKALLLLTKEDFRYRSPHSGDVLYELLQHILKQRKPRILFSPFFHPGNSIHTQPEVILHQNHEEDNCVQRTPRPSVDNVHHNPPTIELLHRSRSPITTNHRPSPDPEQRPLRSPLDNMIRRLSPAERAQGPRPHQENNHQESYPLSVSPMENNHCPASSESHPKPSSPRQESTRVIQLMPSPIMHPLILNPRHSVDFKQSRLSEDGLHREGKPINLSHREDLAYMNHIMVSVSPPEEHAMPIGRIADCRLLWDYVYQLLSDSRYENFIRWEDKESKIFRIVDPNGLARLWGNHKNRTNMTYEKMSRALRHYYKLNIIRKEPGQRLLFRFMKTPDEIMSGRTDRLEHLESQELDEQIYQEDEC
# Method in brief: as §1
sequence,measurement,setting,value
ACTTCT,binding signal,FEV,"1.4 fold enrichment (6-mer frequency, TF over GST control)"
same,binding signal,ETV5,"1.45 fold enrichment (6-mer frequency, TF over GST control)"
same,binding signal,HSF1,"2.1 fold enrichment (6-mer frequency, TF over GST control)"
same,binding signal,SPIC,"1.47 fold enrichment (6-mer frequency, TF over GST control)"
same,binding signal,ELF4,"1.49 fold enrichment (6-mer frequency, TF over GST control)"
same,binding signal,ELK4,"1.83 fold enrichment (6-mer frequency, TF over GST control)"
same,binding signal,ETV2,"1.37 fold enrichment (6-mer frequency, TF over GST control)"
same,binding signal,ELF3,"1.45 fold enrichment (6-mer frequency, TF over GST control)"
same,binding signal,CRX,"1.55 fold enrichment (6-mer frequency, TF over GST control)"
same,binding signal,ETV1,"1.47 fold enrichment (6-mer frequency, TF over GST control)"
same,binding signal,ERF,"1.35 fold enrichment (6-mer frequency, TF over GST control)"
same,binding signal,ETV3L,"1.65 fold enrichment (6-mer frequency, TF over GST control)"
same,binding signal,ETS2,"1.4 fold enrichment (6-mer frequency, TF over GST control)"
same,binding signal,SPDEF,"1.21 fold enrichment (6-mer frequency, TF over GST control)"
same,binding signal,ETV7,"1.5 fold enrichment (6-mer frequency, TF over GST control)"
same,binding signal,ELF5,"1.58 fold enrichment (6-mer frequency, TF over GST control)"
same,binding signal,ETV3,"1.36 fold enrichment (6-mer frequency, TF over GST control)"
same,binding signal,ETV6,"1.58 fold enrichment (6-mer frequency, TF over GST control)"
